Most compounds without a hit are left out; they make up all but 20% or so of the library.
HCMV inh – human cytomegalovirus inhibition. hit rate 4.5% among 410,000. HFF cells, HCMV-luciferase reporter, 72 h; hits give low values. activity change, negative = inhibition, % at 57.5 µM; in the data active = activity change below about -60%; inconclusive = no clear call, values can overlap the other calls; inactive = above about -39%; note: % is set by controls: 0 for no effect and ±100 for the full control effect
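HFF cells seeded 16 h at 37C, treated with compounds, infected with luciferase-reporter HCMV at MOI 1 PFU/cell; luciferase read at 72 h post infection, normalized to buffer-only and Salinomycin controls.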
Shiga inhibitor – Shiga toxin inhibition; hit rate 9.2% among 290,000; inhibition, % at 38.7 µM; Vero cells, Shiga toxin protein synthesis inhibition reporter; in the data active = inhibition mostly above about 28%, no sharp cut-off; inactive = mostly below about 43%; note: 0% is about no effect
Pf growth 48h – P. falciparum growth inhibition at 48 hours (one generation); P. falciparum luciferase growth in erythrocytes, 48 h; Potency, µM (titrated, usually from 28.7 µM), inactives show top-dose activity change, negative = inhibition, most hits filed as inhibitors; hit rate 5.9% among 310,000; AID 504832; note: potency is the fitted concentration of half-maximal effect; % is set by controls: 0 for no effect and ±100 for the full control effect
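Read-out is firefly luciferase luminescence from an integrated reporter in P. falciparum, so falling signal marks reduced parasite growth. Infected erythrocytes were at 2% hematocrit and 0.1% parasitemia (final) in Albumax-supplemented RPMI 1640.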
CHX counter – counter-screen for Shiga toxin inhibitors: cycloheximide protein synthesis inhibition; cell reporter, cycloheximide protein synthesis inhibition counterscreen; max response, %; hit rate 12% among 300,000; in the data active = max response mostly above about 13%, no sharp cut-off; inactive = mostly below about 14%; note: read at 38.3 µM for the half of the compounds with a filed dose; 0% is about no effect
Pf growth 96h – inhibits malaria parasite growth, 96 h; AID 504834; Potency, µM (top dose mostly 28.7 µM), for the others: at the highest dose activity change, negative = inhibition, most hits filed as inhibitors; hit rate 6.9% among 320,000; P. falciparum luciferase reporter growth, 96 h; note: potency is the fitted concentration of half-maximal effect; % is set by controls: 0 for no effect and ±100 for the full control effect
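P. falciparum expressing integrated firefly luciferase, in erythrocytes at 2% hematocrit, 0.05% parasitemia, incubated with compounds 96 h at 37 C, 5% CO2. Growth inhibition read as loss of luminescence; two-generation exposure targets delayed-death apicoplast inhibitors.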
* marks the source's active call; other numbers are inactive results; i = inactive; ? = inconclusive; nt = not tested or not shown; + = active, no number; [ ] = dose if it differs, or a comment. Unless noted, calls come from the whole dose curve; as a rule, active = well fitted inhibition curve with a large enough effect; inconclusive = small, poorly fitted or top-dose-only effect, or another doubt; inactive = no such curve, though single readings can be large or run the other way.

SMILES	HCMV inh	Shiga inhibitor	Pf growth 48h	CHX counter	Pf growth 96h
C=C(C)C1CC=C(C)/C(=N/NC(=O)c2ccc(NC(=O)c3cccc(C)c3)cc2)C1 (stereo not drawn)	2	13	-8%	-1	0%
Fc1ccc(-c2csc(N3CCC(c4ccccc4)C3)n2)cc1 (stereo not drawn)	12	94*	99%	76*	192%
Cc1ccc(N2C(=O)CC(Cc3cc(C)cc(C)c3)C2=O)cc1 (stereo not drawn)	-1	-7	-13%	-2	-2%
Cc1nn(C)cc1S(=O)(=O)Nc1ccc2c(c1)OCCO2	?	69*	44%	72*	?
C/C(=N\NC(=O)c1ccc(NS(=O)(=O)c2cccs2)cc1)c1cccs1	-83*	15	-7%	17	12%
O=C(CN1CCC(n2nnc3cc(F)ccc32)CC1)NC1CCCCC1	31	13	?	-2	-14%
Cc1cc(C)cc(N2CCCn3c2nc2c3c(=O)n(CC(=O)OCc3ccccc3)c(=O)n2C)c1	38	-16	?	-4	15%
Cn1c(SCc2ccccn2)nc2c1c(=O)[nH]c(=O)n2C	-3	17	27%	-5	-17%
NC(=S)Cc1nc(-c2ccccc2)cs1	-8	-6	?	6	?
Cc1ccccc1-c1nc(CS(=O)(=O)CC(=O)N2CCN(C)CC2)c(C)o1	-29	-9	36%	-3	57%
Cc1ccc(NP(=O)(Nc2ccc(C)cc2)Oc2ccccc2)cc1	43	20	208%	24*	-29%
O=C(Nc1ccc(N2CCCCCC2)cc1)c1ccccc1Cl	58	53*	52%	34*	?
Cc1oc(CC(C)C)cc1C(=O)Nc1cccc2ccccc12	20	-14	48%	-1	31%
COc1ccccc1CC(NC(C)=O)C(=O)NC1CCN(C(=O)c2cccc(Cl)c2)CC1 (stereo not drawn)	-6	-3	?	6	?
CC(C)n1c(SCc2ccc(Cl)cc2)nc2c1c(=O)[nH]c(=O)n2C	53	-12	nt	1	12µM*
CC(=O)N=c1sc2ccccc2n1C	21	-2	12%	13	71%
O=C(NNc1cccc(Cl)n1)C(F)(F)F	-2	15	12µM*	8	2.3µM*
O=C(COC(=O)C12CC3CC(CC(O)(C3)C1)C2)Nc1ccc(Br)cc1F	-34	nt	i	nt	371%
Cc1ccc2oc(=O)n(CCCOc3ccccc3)c2c1	14	104*	46%	35*	80%
COc1ccc(-c2coc3cc(OC)cc(OC)c3c2=O)cc1	97	49*	97%	34*	129%
COC(=O)C1CCN(C(=O)c2cc3ccccc3oc2=O)CC1	101	48*	nt	33*	103%
O=S(=O)(c1c(F)cccc1F)N1CCN(S(=O)(=O)c2c(F)cccc2F)CC1	nt	-9	nt	0	nt
COc1cccc(CNc2cccc3cccnc23)c1O	27	+	184%	16*	?
Cc1ccc(N=C(NOCc2ccc(Cl)cc2Cl)c2nonc2N)c(C)c1	-7	-5	nt	-3	12µM*
CCOc1ncccc1C(=O)N1CCN(c2cccc(C)c2C)CC1	-96*	-21	21%	-6	?
SMILES	HCMV inh	Shiga inhibitor	Pf growth 48h	CHX counter	Pf growth 96h
CC(C)NC(=O)c1csc(COCCO)n1	-10	nt	nt	nt	nt
CCCOc1ccc(/C=C/c2[nH]c(=O)[nH]c(=O)c2[N+](=O)[O-])cc1OCC	0	-8	-8%	-5	?
S=C(NC1CCCCC1)N1CCOCCOCCN(C(=S)NC2CCCCC2)CCOCC1	?	-2	12µM*	-1	4.7µM*
Nc1ccc(NC(=O)Nc2ccc(N)cc2)cc1	-23	29*	32%	17*	81%
COc1ccc(S(=O)(=O)NCc2ccc3c(c2)OCO3)cc1C	-3	-16	nt	-1	11%
CCOC(=O)c1c(NC(=O)c2cc(-c3ccccc3)on2)sc2c1CCCC2	4	nt	nt	nt	nt
Cc1ccc(S(=O)(=O)/N=C2\SC(CC(=O)Nc3ccc(F)cc3)C(=O)N2c2ccccc2)cc1 (stereo not drawn)	-20	17	3%	6	-6%
Cc1ccc2cc3c(N)nn(C(=O)c4cccc(F)c4)c3nc2c1	-11	nt	nt	nt	nt
CCc1ccc(C2Sc3ccccc3NC3=C2C(=O)c2ccccc23)cc1 (stereo not drawn)	-85*	nt	nt	nt	nt

Screening data: PubChem BioAssay, National Center for Advancing Translational Sciences (NCATS)
